From PubChem BioAssay (NCI)
Compounds without any hit were thinned out: in the full panel of roughly 79,000, 15% have a hit. Cut-off read from the data, not from the text of the source: active = growth inhibition above about 70%; inactive = the rest.

What was measured:
[1] = NCI Yeast Anticancer Drug Screen. Data for the rad50 strain (AID 155);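 note: 0% = growth of vehicle-only cultures of the same strain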; conditions: S. cerevisiae rad50 strain growth inhibition; at 50.0 µM; active compounds read high
Summary of the method: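 A DNA repair-deficient yeast mutant serves as the test organism; compound-induced growth inhibition is calculated against vehicle-treated cells.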

[2] = NCI Yeast Anticancer Drug Screen. Data for the mec2-1 strain (AID 157); conditions: S. cerevisiae mec2-1 strain, at 50.0 µM, active compounds read high
Summary of the method: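 Strain: mec2-1 (DNA repair/cell cycle alteration). Compound exposure, then growth measured; inhibition expressed relative to vehicle.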

[3] = NCI Yeast Anticancer Drug Screen. Data for the sgs1 mgt1 strain (AID 161);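 note: 0% = growth of cultures given vehicle only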; conditions: S. cerevisiae sgs1 mgt1 strain, at 50.0 µM, active compounds read high
Summary of the method: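 Read-out: growth inhibition vs vehicle controls. Cells: mutant yeast strain deficient in DNA damage repair.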

[4] = NCI Yeast Anticancer Drug Screen. Data for the cln2 rad14 strain (AID 165);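 note: 0% = growth equal to vehicle treated cultures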; conditions: S. cerevisiae cln2 rad14 strain, at 50.0 µM, active compounds read high
Summary of the method: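 Compounds are applied to the cln2 rad14 yeast strain, and growth is then compared with that of vehicle-treated cultures to give inhibition.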

[5] = NCI Yeast Anticancer Drug Screen. Data for the bub3 strain (AID 167); conditions: S. cerevisiae bub3 mutant strain, at 50.0 µM, active compounds read high
Summary of the method: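 Inhibition values come from growth of compound-treated mutant yeast normalised to vehicle-treated controls.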

[6] = NCI Yeast Anticancer Drug Screen. Data for the mlh1 rad18 strain (AID 175); conditions: S. cerevisiae mlh1 rad18 strain growth inhibition; at 50.0 µM; active compounds read high
Summary of the method: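 Read-out is yeast growth inhibition, calculated against vehicle-only controls. The compound was applied to a strain engineered with DNA damage repair alterations.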

Measured: growth inhibition

COC1(OC)C2(Cl)CC(C(=O)O)C1(Cl)C(Cl)=C2Cl (configuration not stated)
inactive: [1] 7.55% | [2] 3.85% | [3] 19.6% | [4] -51.7% | [5] -1.35% | [6] 13.7%

CCOC(=O)NC(NC(=O)OCC)c1ccc(C(NC(=O)OCC)NC(=O)OCC)cc1
inactive: [1] 30.9% | [2] 13.2% | [3] 5.45% | [4] 5% | [5] 2.8% | [6] 7.9%

CC(=O)[O-].[Mn+3].[O-]c1ccccc1C=NCCNCCN=Cc1ccccc1[O-]
inactive: [1] 17.9% | [2] 8.1% | [3] 49.6% | [4] -7.35% | [5] 8.3% | [6] 51.1%

CCOC(=O)/C(C)=C(/O)C(=O)OCC
inactive: [1] -45.2% | [2] -56.3% | [3] -22% | [4] -7.05% | [5] -40.2% | [6] -27.9%

O/N=C(/CC(O)(c1ccccc1)c1ccccc1)c1ccccc1
inactive: [1] 22.6% | [2] -6.8% | [3] 7.8% | [4] -15.4% | [5] -17.9% | [6] 27.4%

S=C(Nc1ccccc1)Nc1ccccc1S
inactive: [1] -15.4% | [2] -19.8% | [3] 6.75% | [4] -20.4% | [5] 14.7% | [6] -18.9%

Cc1ccc(S(=O)(=O)OC(CI)C2OC(c3ccccc3)OC3COC(c4ccccc4)OC32)cc1 (configuration not stated)
inactive: [1] 0.25% | [2] 13.2% | [3] 7.7% | [4] 8.6% | [5] 16.1% | [6] 25.6%

O=C(CSc1nnc(Cc2ccccc2)o1)Nc1ccccc1
inactive: [1] -28.1% | [2] 0.05% | [3] -38.6% | [4] -13.3% | [5] -35.5% | [6] -27.1%

COc1ccc(N=Cc2ccc(C#N)cc2)cc1
inactive: [1] 9.4% | [2] -25.2% | [3] -7.15% | [4] 7.95% | [5] -12.8% | [6] -4.9%

COC1OC(CO)C(O)C(NC(=O)[C@H](Cc2ccc(O)cc2)NC(=O)OCc2ccccc2)C1O (some centres not stated)
inactive: [1] 8.6% | [2] -3.75% | [3] 3.2% | [4] -6.05% | [5] -0.5% | [6] 7.1%

O=C(C(=NC12CC3CC(CC(C3)C1)C2)NNc1ccc([N+](=O)[O-])cc1[N+](=O)[O-])C(Br)C(=O)c1ccccc1 (configuration not stated)
inactive: [1] 47.2% | [2] 45.9% | [3] 56.2% | [4] 3.25% | [5] 51.5% | [6] 39.9%

CC(C(/C=N/NC(N)=S)=N/NC(N)=S)N1C(=O)c2ccccc2C1=O (configuration not stated)
inactive: [1] 3.75% | [2] -11.2% | [3] -16.9% | [4] -5.1% | [5] 2.45% | [6] 23.9%

C=CCNC(=S)NN(C)C
inactive: [1] -42% | [2] -16% | [3] -16.9% | [4] -51.5% | [5] -28.2% | [6] -16.4%

CC1(C)OC(=O)C(=Cc2ccc(C#N)cc2)C(=O)O1
inactive: [1] 19% | [2] 9.6% | [3] 15.4% | [4] 11.8% | [5] 28.6% | [6] 22.8%

CCC(CC)C(=O)OCCc1ccccc1
inactive: [1] 5% | [2] 3.05% | [3] -2.35% | [4] -6.3% | [5] 9.9% | [6] 0.75%

C=C1CCCCCCCCC/C=C/1SCCCSC
inactive: [1] 5.6% | [2] 26.4% | [3] -31.6% | [4] -17.9% | [5] -19% | [6] -20.2%

O=C(O)C1CCOCC1
inactive: [1] 9.9% | [2] 0.7% | [3] 2.35% | [4] 4% | [5] 15.2% | [6] -0.4%

OCC(O)C(O)C(O)[C@H](O)c1nc2ccccc2[nH]1 (some centres not stated)
inactive: [1] -15.7% | [2] -1.7% | [3] 0.15% | [4] -19.6% | [5] 27.4% | [6] 14.8%

O=C(O)CSc1ccc2c3c(cccc13)C(=O)c1ccccc1-2
inactive: [1] -9.9% | [2] 27.4% | [3] 7.95% | [4] 26% | [5] 56.8% | [6] 3.1%

CC(=O)N1CC(C)(C)c2c(C)c(O)c(C)c(C)c21
inactive: [1] -16.1% | [2] -22.3% | [3] -15.4% | [4] 17.1% | [5] 8.45% | [6] 0.3%

COc1cc2c(cc1O)C(=O)CCCC2
inactive: [1] -13.8% | [2] 0.75% | [3] -17.8% | [4] -2.25% | [5] 14.1% | [6] 1.2%

CCOC(=O)c1c(C)[nH]c(C2=NCCC2)c1C
inactive: [1] -8.7% | [2] 5.3% | [3] 1.7% | [4] -55.9% | [5] 2.95% | [6] -5.95%

CC(=O)CC(=O)c1ccc(Cl)cc1
inactive: [1] -28.4% | [2] -11.4% | [3] -10.8% | [4] -13.6% | [5] -4.1% | [6] -0.25%

CC(=O)C1=C(c2ccccc2)N(C2OC(CO)C(O)C(O)C2O)C(S)=C(C#N)C1c1ccc(Cl)cc1 (configuration not stated)
inactive: [1] 42.9% | [2] 23.9% | [3] 10.1% | [4] 29.2% | [5] 25.1% | [6] 49%

CCOC(=O)Cn1c(=O)c2nc(SC)sc2n(CC)c1=S
inactive: [1] -21.8% | [2] 21.1% | [3] -1.15% | [4] -6.55% | [5] 9.45% | [6] 4%

Cc1ccc2c(c1)[nH]c(=S)n2C=C1C(=O)CC(C)(C)CC1=O
inactive: [1] -40% | [2] -63.3% | [3] -33.8% | [4] 9.05% | [5] -21.6% | [6] -9.25%

CCOC(=O)C1=C(C(=O)c2cccc3ccccc23)C(c2cccc([N+](=O)[O-])c2)C(C(=O)c2cccc3ccccc23)=C(C(=O)OCC)N1
inactive: [1] -12.9% | [2] -7.75% | [3] 13.7% | [4] -26.3% | [5] -45.6% | [6] -25.2%

O=c1c2ccccc2[nH]c2c(O)c3c(=O)c4ccccc4[nH]c3cc12
inactive: [1] -8.6% | [2] -2.05% | [3] 3.9% | [4] -4.4% | [5] 3.15% | [6] 4.05%

CC(=O)c1cc(C(C)=O)c2cc(C)cc(O)c2c1O
inactive: [1] 15.7% | [2] -13.9% | [3] 8.45% | [4] 1.9% | [5] 13.9% | [6] -9.7%

COc1ccc(C=Nc2ccc(C(=O)O)cc2)cc1
inactive: [1] 0.5% | [2] 9.35% | [3] 1.45% | [4] -2.25% | [5] 13.9% | [6] -6.25%

O=C1OC(c2ccccc2)N(C(=O)c2ccccc2)C1Cc1ccc(OCc2ccccc2)cc1 (configuration not stated)
inactive: [1] -30.5% | [2] -6.4% | [3] -5.65% | [4] -13.7% | [5] 0.95% | [6] 5.75%

O=C(Nc1nc2ccccc2n1Cc1ccc(Cl)cc1)NC12CC3CC(CC(C3)C1)C2
inactive: [1] 15.8% | [2] -6.45% | [3] 7.2% | [4] -30.6% | [5] 27.5% | [6] -18.6%

CN(C)CCC(CCN(C)C)=NO
inactive: [1] -37.2% | [2] -49.1% | [3] 3.4% | [4] 15.5% | [5] -31.4% | [6] -12.1%

O=C(O)/N=N\C(=O)O
inactive: [1] -36.9% | [2] -23.9% | [3] -19.4% | [4] -5.05% | [5] -26.4% | [6] -27.2%

CCc1cc2c(O)c(c1)Cc1cc(CC)cc(c1O)Cc1cc(CC)cc(c1O)Cc1cc(CC)cc(c1O)Cc1cc(CC)cc(c1O)Cc1cc(CC)cc(c1O)Cc1cc(CC)cc(c1O)C2
inactive: [1] 6.55% | [2] 27.2% | [3] 19.8% | [4] 6.5% | [5] 6.9% | [6] 17.3%

Nc1nnc(-c2ccccc2O)o1
inactive: [1] 36.3% | [2] 4.25% | [3] 23.7% | [4] 33.1% | [5] 21.4% | [6] 32.2%

Clc1ccccc1-c1nc(-c2ccncc2)no1
inactive: [1] 23.3% | [2] -14.9% | [3] -25% | [4] 34.1% | [6] 34%

Nc1ccc(-c2nc3ccc(N)cc3[nH]2)cc1
inactive: [1] -17.1% | [2] -17.9% | [3] -18.1% | [4] 6.45% | [6] -18.2%

NC(=O)C(=O)N/N=C1/c2ccccc2CC1C1(O)C(=O)Nc2c(Cl)cc(Cl)cc21 (configuration not stated)
inactive: [1] 50.4% | [2] 30.9% | [3] 38.5% | [4] 16.6% | [5] 3.55% | [6] 44.2%
